# Results as given in PubChem BioAssay (Tox21).
# “And” between values parts separate entries of the source, which are not always exact repeats. Equal entries are not always repeated. Records with an inconclusive call do not appear. Some compounds were tested as several samples or in several runs, with calls that do not always agree. The source made the active and inactive calls. The call rests on the fitted dose curve; in most records, active means well fitted activation curve with a large enough effect in the repeat runs; inconclusive means weak or mixed curves; inactive means flat fitted curve, though single readings scatter.
# Experiment: A CellTox Green Cytotoxicity Assay to monitor cytotoxicity in HepG2 cells - 8 hour (AID 1224890); further: nearly all actives have a fitted effect of over 45% in size
# Conditions: CellTox Green fluorescence; series mostly up to 76.8 µM; cytotoxicity increase: at the top concentration
# Text: National Center for Advancing Translational Sciences [NCATS]
# NIH Chemical Genomics Center [NCGC]
# U.S. Environmental Protection Agency [EPA]
# National Institutes of Environmental Health Sciences [NIEHS]
# National Toxicology Program [NTP]
# Cell-based models are critical for drug discovery. Determining the natural cytotoxic effects resulting from test compounds is an essential research activity. A CellTox Green Cytotoxicity Assay to monitor cytotoxicity in real time of continues cell culture during 40 hours of the compound treatment was used to screen Tox21 10K library compounds in HepG2 cells. CellTox Green Cytotoxicity Assay is a nonlytic, homogeneous, biofluorescent method to measure cytotoxicity in cell culture after experimental manipulation. The assay system uses a proprietary asymmetric cyanine dye that is excluded from viable cells but preferentially stains the dead cell's DNA. […] Viable cells produce no appreciable increases in fluorescence. Therefore, the fluorescence signal produced by the binding interaction with dead cell DNA is proportional to cytotoxicity.
# The mixture of HepG2 cell suspension and reagents were dispensed at 600cells/6 ul/well in 1536-well tissue culture treated black solid bottom plates using a Multidrop dispenser. After the assay plates were incubated at a 37 C/5% CO2 incubator for 5 hours, 23 nL of compounds dissolved in DMSO, positive and negative controls was transferred to the assay plate by a pintool work station. The plates were incubated at 37 C for 40 hours. The fluorescence intensity were measured at 0h, 8h, 16h, 24h, 32h and 40h time points using ViewLux plate reader during compound treatment.
# On the % scale 0 is the no-effect control and ±100 the full control effect; potency means the concentration at half of the fitted maximal effect.
SMILES,cytotoxicity increase,Potency
COP(=S)(OC)Oc1cc(Cl)c(Br)cc1Cl,0.168% (inactive),
N#CCCC(Br)(C#N)CBr (stereo not given),,54.9 µM (active)
COC12CC[C@@]3(C[C@@H]1C(C)(O)C(C)(C)C)[C@H]1Cc4ccc(O)c5c4[C@@]3(CCN1CC1CC1)[C@H]2O5 (stereo not given in full),,43.4 µM (active)
C=CCOC(N)=O,6.55% (inactive),
CN(C)S(=O)(=O)N(SC(F)(Cl)Cl)c1ccccc1,7.82% (inactive),
BrCC(Br)c1ccccc1 (stereo not given),-0.183% (inactive),
Oc1ccc(C2(c3ccc(O)cc3)CCCCC2)cc1,4.77% (inactive),
COC(=O)N(C(=O)N1COC2(C(=O)OC)Cc3cc(Cl)ccc3C2=N1)c1ccc(OC(F)(F)F)cc1 (stereo not given),-19.3% [at 35.3 µM] (inactive),
CC[C@H]1C[C@@H]2C[C@H]3c4[nH]c5ccc(OC)cc5c4CCN(C2)[C@@H]13,-14.2% (inactive),
CC1(C)C(/C=C(\Cl)C(F)(F)F)C1C(=O)OC(C#N)c1cccc(Oc2ccccc2)c1 (stereo not given),0.219% (inactive),
c1cc[c]([Sb]([c]2ccccc2)[c]2ccccc2)cc1,2.17% (inactive),
CC(C)OC(=S)S,-3.33% (inactive),
CCCCCCCCCCCCCCCC[n+]1ccccc1,,49 µM (active) and 48.3 µM (active) and 16.9 µM (active)
ClC1=C(Cl)[C@]2(Cl)[C@H]3[C@H]([C@H]4C=C[C@H]3C4)[C@@]1(Cl)C2(Cl)Cl,-5.98% (inactive),
ClC(Cl)=C(c1ccc(Cl)cc1)c1ccc(Cl)cc1,,inactive
Nc1ccccc1C(=O)Oc1ccc2ccccc2c1,17% (inactive),
OC(c1ccc(Cl)cc1)(c1ccc(Cl)cc1)C(Cl)(Cl)Cl,0.046% (inactive),
O=c1[nH]c2ccccc2n1C1CCN(CCCC(c2ccc(F)cc2)c2ccc(F)cc2)CC1,,54.9 µM (active) and inactive
O=C(O)c1cc[c]([Hg][Cl])cc1,,38.9 µM (active)
CN(C)C1CSSSC1,0.78% (inactive),

SMILES,cytotoxicity increase,Potency
CC(Cl)CN(C)C (stereo not given),-8.54% (inactive),
Clc1ccc(C(Cl)(Cl)Cl)c(Cl)c1,5.88% (inactive),
Oc1ccc(I)cc1,2.85% (inactive),
CCOP(=S)(OCC)OC(Cl)C(Cl)(Cl)Cl (stereo not given),9.39% (inactive),
N#CCCSCCC#N,9.13% (inactive),
CNC(C)Cc1ccc2c(c1)OCO2 (stereo not given),-8.46% (inactive),
O=C(O)C1C2CCC(O2)C1C(=O)O (stereo not given),,inactive
CC1(C)[C@H](C(=O)O[C@H](C#N)c2cccc(Oc3ccccc3)c2)[C@@H]1/C=C(\Cl)C(F)(F)F,,inactive
[Cd+2].[Cl-].[Cl-],,inactive
C[C@]12Cc3nonc3C[C@@H]1CC[C@@H]1[C@@H]2CC[C@@]2(C)[C@H]1CC[C@]2(C)O,1.4% [at 35.3 µM] (inactive),
Cc1ccc(OP(=O)(Oc2ccccc2)Oc2ccccc2)cc1,-0.494% (inactive),
C[C@@H]1O[C@@H](O[C@@H]2C=C3CC[C@@H]4[C@H](CC[C@]5(C)[C@@H](c6ccc(=O)oc6)CC[C@]45O)[C@@]3(C)CC2)[C@H](O)[C@H](O)[C@H]1O,-15.2% [at 35.3 µM] (inactive),
CCCCCCCCCCCCBr,1.77% (inactive),
CC(=O)[O-].[Tl+],0.712% (inactive),
N#CCc1ccc(Cl)cc1,5.17% (inactive),
Cc1ccc(CCl)cc1,0.138% (inactive),
O=C(Nc1ccc2[nH]ccc2c1)c1cc2cc(F)ccc2n1Cc1cccc(F)c1,-7.63% (inactive),
Clc1ccc(-c2ccc(Cl)c(Cl)c2Cl)c(Cl)c1Cl,-7.49% (inactive),
CCCN(CCC)CCc1c[nH]c2ccccc12,-0.0136% (inactive),
CC(=O)OC1(c2ccccc2)CCN(CCc2ccccc2)CC1,-13.3% (inactive),
